Several values for one entry are separate records, joined by “and”; a condition that tells them apart may be missing. Equal entries are not always repeated. Some structures have more than one record in an assay (separate samples or runs), and their calls can disagree. Activity calls are given as the source filed them. Rule for the calls: active = hit-call score of the fitted dose curve at least 0.9, where 1 is the maximum; inactive = score below 0.9.

The target in one test is Heat shock factor protein 1 (Homo sapiens) (UniProt Q00613). Briefly: ATG_HSE_CIS: Attagene CIS-FACTORIAL HepG2 Assay for human Heat Shock Transcription Factor 1 (HSE) (AID 2282953). The conditions noted are these: HepG2 HSE cis-reporter, Attagene RNA transcription; actives raise or lower the signal. In short, it runs like this: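 Read-out: fluorescence of reporter-specific RT-PCR fragments separated by capillary electrophoresis. HepG2 carrying transfected cis-element reporter units; 24 h dosing; activity fitted in both directions relative to DMSO baseline.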
Chain of Heat shock factor protein 1 (Homo sapiens) (Q00613 whole entry, looked up, the tested form may be a part): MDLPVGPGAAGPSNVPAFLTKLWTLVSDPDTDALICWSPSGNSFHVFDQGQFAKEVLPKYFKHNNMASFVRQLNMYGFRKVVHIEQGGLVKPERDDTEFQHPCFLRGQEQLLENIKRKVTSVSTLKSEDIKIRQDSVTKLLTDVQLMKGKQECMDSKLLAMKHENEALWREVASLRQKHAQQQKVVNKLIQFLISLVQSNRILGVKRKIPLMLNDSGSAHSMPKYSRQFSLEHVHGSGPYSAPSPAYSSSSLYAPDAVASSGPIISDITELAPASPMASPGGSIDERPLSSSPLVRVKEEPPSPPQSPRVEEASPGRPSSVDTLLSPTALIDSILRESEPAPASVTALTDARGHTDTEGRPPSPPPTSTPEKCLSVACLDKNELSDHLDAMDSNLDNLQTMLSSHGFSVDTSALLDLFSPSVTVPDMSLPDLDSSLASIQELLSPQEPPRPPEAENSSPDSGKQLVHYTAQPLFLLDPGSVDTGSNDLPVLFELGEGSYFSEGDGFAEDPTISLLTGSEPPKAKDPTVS
Take `CON(C)C(=O)Nc1ccc(Cl)c(Cl)c1`: the call was inactive.

Turning to `OC(c1ccc(Cl)cc1)(c1cncnc1)c1ccccc1Cl` (stereo unspecified), the half-maximal activity concentration (AC50) – broadly, the concentration at which the activity in the assay is half-maximal – was 69 µM (active) and the call was inactive.

With `COc1nc(C)nc(NC(=O)NS(=O)(=O)c2ccccc2Cl)n1`, the molecule was classed as inactive.

For `CCOC(=O)CC(SP(=S)(OC)OC)C(=O)OCC` (stereo unspecified), the molecule was called inactive.

As for `CCNc1nc(Cl)nc(NC(C)C)n1`, the molecule was classed as inactive.

Tested on in a further test: not listed separately
Briefly: ATG_MRE_CIS: Attagene CIS-FACTORIAL HepG2 Assay for human Metal Responsive Element (MRE) (AID 2282954). The conditions noted are these: HepG2 MRE cis-reporter transcription, Attagene multiplex; actives raise or lower the signal. In short, it runs like this:
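Step one: transfect HepG2 with cis-regulated reporter units. Step two: dose 24 h. Step three: isolate RNA, RT-PCR, 6-FAM label, HpaI digest, capillary electrophoresis. Fit bidirectionally to DMSO.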
Regarding `CO/C=C(/C(=O)OC)c1ccccc1Oc1cc(Oc2ccccc2C#N)ncn1`, the AC50 was 50 µM (active) [middle of 6 runs].

For `CON(C)C(=O)Nc1ccc(Cl)c(Cl)c1`, the result was inactive.

With `CCOc1cc(Oc2ccc(C(F)(F)F)cc2Cl)ccc1[N+](=O)[O-]`, the AC50 is 22 µM (active).

`CNC(=S)S`: the AC50 was 70.4 µM (active) and the molecule was called inactive.

For `Cc1ccc(-c2c(Cl)nc(C#N)n2S(=O)(=O)N(C)C)cc1`, the result was inactive.

`COP(=S)(OC)Oc1nc(Cl)c(Cl)cc1Cl`: the result was inactive.

`CC1COC(Cn2cncn2)(c2ccc(Oc3ccc(Cl)cc3)cc2Cl)O1` (stereo unspecified): the AC50 was 3.17 µM (active).

For `Fc1ccc(Oc2ccnc3cc(Cl)cc(Cl)c23)cc1`, the result was inactive.

As for `COc1cnc(OC)n2nc(NS(=O)(=O)c3c(OCC(F)F)cccc3C(F)(F)F)nc12`, the outcome was inactive.

As for `CCNc1nc(Cl)nc(NCC)n1`, the outcome was inactive.

As to `C#CCOS(=O)OC1CCCCC1Oc1ccc(C(C)(C)C)cc1` (stereo unspecified), the AC50 was 2.4 µM (active).

On to `OC(c1ccc(Cl)cc1)(c1cncnc1)c1ccccc1Cl` (stereo unspecified), for which the AC50 is 70.8 µM (active) and the molecule was classed as inactive.

For the molecule `O=C(Nc1ccccc1)Nc1ccnc(Cl)c1`, the AC50 was 37 µM (active).

As for `CCCCOC(=O)c1ccccc1C(=O)OCCCC`, the AC50 is 41.4 µM (active) and the molecule was called inactive.

On to `CCCCC(CC)COC(=O)c1ccccc1C(=O)OCC(CC)CCCC` (stereo unspecified), for which the result was inactive.

For `O=C(O)c1nc(Cl)ccc1Cl`, the outcome was inactive.

Regarding `Cc1cc(Cl)ccc1OCC(=O)O`, the call was inactive.

`COc1nc(NC(C)C)nc(NC(C)C)n1`: the result was inactive.

Take `CC1=C(C(=O)Nc2ccccc2)SCCO1`: the call was inactive.

In the case of `CN(C)C(=S)SSC(=S)N(C)C`, the call was inactive.

On to `CCCCNC(=O)n1c(NC(=O)OC)nc2ccccc21`, for which the outcome was inactive.

Regarding `COc1nc(C)nc(NC(=O)NS(=O)(=O)c2ccccc2Cl)n1`, the molecule was called inactive.

As to `CCOC(=O)CC(SP(=S)(OC)OC)C(=O)OCC` (stereo unspecified), the AC50 was 100 µM (active) and 13.2 µM (active).

On to `N#Cc1cc(Br)c(O)c(Br)c1`, for which the AC50 is 39.9 µM (active).

For the molecule `COP(N)(=O)SC` (stereo unspecified), the call was inactive.

Turning to `CCNc1nc(Cl)nc(NC(C)C)n1`, the molecule was classed as inactive.

Regarding `CCCN(CCC)c1c([N+](=O)[O-])cc(S(N)(=O)=O)cc1[N+](=O)[O-]`, the result was inactive.
